Assay results as given in PubChem BioAssay AID1212 (NMMLSC, 2008).
The source made the active and inactive calls.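 How the source made its calls: active means blocks over 60% of fluorescent estradiol binding at 10 µM; inactive means the rest.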

target: G-protein coupled estrogen receptor 1 (Homo sapiens) (UniProt Q99527); test: displacement of E2-Alexa633 from GPER – cell-based, Cos7 GPR30-GFP, flow cytometry, 10 µM, primary screen (AID 1212); conditions: fluorescent estrogen competition, at 10 µM; active compounds read high

outcome, inactive:
O=c1oc2c(CN3CCCC3)c(O)ccc2c2c1CCC2
CC(=O)OC1CC2(C)C(=O)CCC2C2CCc3cc(O)ccc3C12 (stereo not drawn)
O=c1oc2cc(O)ccc2c2c1CCC2
CCCOc1cc2oc(=O)c3c(c2cc1CC)CCCC3
CC1(C)CC(=O)c2cn(-c3ccc(Cl)cc3)c(=N)c(C#N)c2C1
CCCOc1cc(OCCC)c2c3c(c(=O)oc2c1)CCCC3
COc1ccc(Oc2ccc3c(c2)c2c4n3CCNC4CCC2)cc1 (stereo not drawn)
COc1ccc2c(c1)c1c3n2CCNC3CCC1 (stereo not drawn)
CC(Nc1ccc(N2CCNCC2)cc1[N+](=O)[O-])C12CC3CC(CC(C3)C1)C2 (stereo not drawn)
COc1cc([N+](=O)[O-])cc2c1NC(c1ccc(Br)cc1)C1CC=CC21 (stereo not drawn)
CCCCc1cc(=O)oc2c(C)c(O)ccc12
Oc1ccc2c(c1)c1c3n2CCNC3CCC1 (stereo not drawn)
CCCc1cc(=O)oc2c(C)c(OC3CCCCC3=O)ccc12 (stereo not drawn)
CCCCCCc1cc2c3c(c(=O)oc2cc1OCC(N)=O)CCC3
CCCCCCc1cc2c3c(c(=O)oc2cc1OCC(=O)OC)CCC3
CC1=CC(C)C2(CO)COC(c3ccccc3O)C1C2C (stereo not drawn)

inhibition, active:
CC(=O)Oc1ccc(C2Nc3c(C(=O)O)ccc([N+](=O)[O-])c3C3C=CCC32)cc1 (stereo not drawn) 99%
CCOc1ccc(NS(=O)(=O)c2ccc3c(c2)[C@H]2C=CC[C@H]2[C@@H](c2ccc(C(=O)O)cc2)N3)cc1 100%
COc1cc([N+](=O)[O-])cc2c1N[C@@H](c1ccc(C(=O)O)cc1)[C@H]1CC=C[C@@H]21 91%

inhibition, inactive:
COc1ccccc1C1Nc2c(C(=O)O)cccc2C2C3CCC(C3)C12 (stereo not drawn) 5%
CCCCOc1cc(OCCCC)c2c3c(c(=O)oc2c1)CCCC3 34%
CCOC(=O)c1c(N)sc2c1CC(C)(C)NC2(C)C 10%
COc1cc2c(cc1OC)C(Cc1ccc(O)cc1)N(C)CC2 (stereo not drawn) 1%
COc1cc([N+](=O)[O-])cc2c1NC(c1ccccc1)C1CC=CC21 (stereo not drawn) 34%
COC(=O)c1ccc2c(c1)C1C=CCC1C(c1cccc([N+](=O)[O-])c1)N2 (stereo not drawn) 16%
COc1ccc2[nH]c3c(c2c1)CCNC3=O 15%
COc1ccc(NS(=O)(=O)c2ccc3c(c2)[C@H]2C=CC[C@H]2[C@@H](c2cccc(OC)c2OC)N3)cc1 44%
CCCCc1cc2c(=O)c(-c3ccccn3)coc2cc1O 3%
